These results are taken from PubChem BioAssay (NCATS).

Records with an inconclusive call do not appear. The source made the active and inactive calls. Unless noted, calls follow the shape of the dose curve; as a rule, active = well fitted curve in the direction sought with a large enough effect; inconclusive = small, poorly fitted or top-dose-only effect, or another doubt; inactive = no such curve, though single readings can be large; an effect the other way counts as inactive or inconclusive.

The nature of assay [1]: AP1 Signaling Pathway (AID 357; active = well fitted curve in either direction with a large enough effect, not every such curve was filed as active;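 also: ME-180 reporter cells stimulated with EGF at its EC50 level; % is scaled to controls: 0 for no effect and ±100 for the full control effect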). As to conditions: ME-180 AP-1-bla reporter, EGF-induced, beta-lactamase ratio, 5 h; at 38 µM (top of the series). A digest of the protocol:
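A ratiometric CCF4 readout (405 nm excitation; 460 and 530 nm emission) quantified AP-1-driven beta-lactamase in ME-180 cells after 5 h with compound and EC50 EGF; AC50 values were derived for activators and inhibitors.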

Assay [2] has as its target Cytochrome P450 1A2 (Homo sapiens) (UniProt P05177). Description: p450-cyp1a2 (AID 410; calls by dose curve;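 also: -100% = full effect of reference inhibitor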). Conditions: recombinant CYP1A2, luciferin-ME demethylation, luminescence; series mostly up to 57 µM. In outline:
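Luminescent readout of luciferin formed from Luciferin-ME by human CYP1A2; data normalized against complete inhibition by 57 uM furafylline. Enzyme 20nM, substrate 100uM at Km, 100mM KPO4 buffer, 60 min reaction at room temperature.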

The nature of assay [3]: NFAT Signaling Pathway (AID 444; active = well fitted curve in either direction with a large enough effect, not every such curve was filed as active;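 also: carbachol stimulus at about its EC50 of 1 µM final; % is scaled to controls: 0 for no effect and ±100 for the full control effect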). As to conditions: Jurkat NFAT-bla M1, carbachol, beta-lactamase ratio, 5 h; at 38 µM (top of the series). A digest of the protocol: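 Jurkat cells with NFAT-driven β-lactamase reporter and co-expressed M1 receptor, stimulated with carbachol (final 1 uM, ~EC50), compound titration, 5 h at 37 °C. CCF4 loaded 1 h at RT; 460/530 nm ratio gave %activity and AC50.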

Assay [4] is described as follows: Stat Signaling Pathway (AID 446; active = well fitted curve in either direction with a large enough effect, not every such curve was filed as active;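 also: ME-180 cervical cancer cells given 40 pM IL-6 alongside compound; SIE-controlled beta-lactamase reporter measured as 460/530 nm FRET emission ratio; % is scaled to controls: 0 for no effect and ±100 for the full control effect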). As to conditions: ME-180 SIE beta-lactamase reporter, IL-6 stimulated, 5 h; at 38 µM (top of the series). In outline:
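Screening format detects activators and inhibitors alike: ME-180 SIE-bla cells stimulated at 40 pM IL-6 for 5 hrs with compound, then dual-emission beta-lactamase read at 405 nm excitation.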

Assay [5] has as its target Glucocorticoid receptor (Homo sapiens) (UniProt P04150). Description: GR-GFP Redistribution (AID 450;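 active = compounds whose dose series gives a full or clear partial fitted curve of increased nuclear translocation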; also: potency is read from the fitted curve at half-maximal effect). As to conditions: U2OS GR-GFP nuclear translocation, laser cytometry, 2 h.
For assay [6] the target is unchanged. Description: GR-EFC Redistribution (AID 451; calls by dose curve; also: potency is read from the fitted curve at half-maximal effect). Conditions: CHO-K1 GR-EFC translocation, beta-gal luminescence, 2 h. A digest of the protocol: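 CHO-K1 cells expressing nuclear EA and GR-ED fragments of b-gal; compounds titrated up to 46 uM final, 2 h at 37 C. GR nuclear translocation read as complemented b-gal luminescence after 1 h RT detection.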
Assay [7] has as its target 3',5'-cyclic-AMP phosphodiesterase 4B (Homo sapiens) (UniProt Q07343). Description: qHTS Assay for Inhibitors of PDE-IV (AID 607; active = well fitted activation curve with a large enough effect in the main read-out, with a control signal flat, not every such curve was filed as active; also: % of control where 0% means no effect). Conditions: HEK293 ACTOne CNG channel cells, membrane potential fluorescence; series mostly up to 22.9 µM. In outline:
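The readout is membrane depolarisation from a cAMP-sensing CNG channel, detected with a potential dye at ex 535/em 590. Cells were HEK293-derived (endogenous PDE-IV) at 1000 cells/well, titrated up to 22.9 uM final.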
In general terms: In qHTS, concentration-response curves come from the screen itself.

Assay [8] can be described thus: qHTS Assay for Identification of Small Molecule Agonists for Thrombopoietin (TPO) Signaling Pathway (AID 917). Also: % is scaled to controls: 0 for no effect and ±100 for the full control effect. As to conditions: TPO signaling pathway reporter cells, agonist qHTS, stimulated with TPO at its EC50; series mostly up to 38.5 µM. A digest of the protocol: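 Luminescence from a Glycoprotein IIb promoter–driven luciferase reporter served as read-out in murine Ba/F3 cells carrying the human TPO receptor. Cells, deprived of IL-3 overnight, received compounds with 26 pM TPO and were incubated 24 hrs at 37 C.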

The target of assay [9] is Pyruvate kinase (Leishmania mexicana) (UniProt Q27686). Description: qHTS Validation Assay for Inhibitors of Leishmania Mexicana Pyruvate Kinase (AID 945).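 Also: 0% = DMSO only neutral control wells.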 As to conditions: purified L. mexicana pyruvate kinase, enzyme activity, E451W mutant enzyme; series mostly up to 57.5 µM. In outline:
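Read-out: luminescence from PKLight stop/detection reagent, data normalized to DMSO. Reaction: 0.2 nM E451W LmPYK, 0.5 mM PEP, 0.1 mM ADP, pH 7.2, 1 h room temperature.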

The target of assay [10] is Pyruvate kinase PKM (Homo sapiens) (UniProt P14618). Description: qHTS Assay for Activators of Human Muscle Pyruvate Kinase (AID 954; active = well fitted curve in the direction sought with a large enough effect, not every such curve was filed as active;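 also: 0% = uninhibited enzyme and -100% = no enzyme or full thiadiazolimine inhibition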). As to conditions: purified human muscle pyruvate kinase, luciferase-coupled luminescence, 1 h; series mostly up to 57.5 µM. In outline:
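Reaction: 0.1 nM purified PKM2 with 0.5 mM phosphoenolpyruvate and 0.1 mM ADP, room temperature, 1 h. Readout: luciferase-based ATP luminescence after stop reagent. Activators judged against a 0.3 nM enzyme column.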

The target of assay [11] is alpha-glucosidase (Oryza sativa, rice) (UniProt Q653V4). Description: Counterscreen for Glucocerebrosidase Inhibitors: qHTS Assay for Rice alpha-Glucosidase at pH 5.0 (AID 997).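 Also: 0% = full activity with enzyme and -100% = basal without enzyme.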 As to conditions: rice alpha-glucosidase enzyme activity; series mostly up to 76.9 µM. A digest of the protocol:
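Rice alpha-glucosidase (4 nM final) with 400 uM 4-methylumbelliferyl-alpha-D-glucopyranoside in citrate buffer pH 5.0, 20 min at room temperature, stopped at pH 10; fluorescence 365/440 nm, compounds 0.7 nM–77 uM, AC50 from Hill fits.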

The nature of assay [12]: qHTS Assay for Lipid Storage Modulators (AID 1519; calls by dose curve). Conditions: Drosophila S3 cells, BODIPY lipid droplet/cell ratio, laser cytometry, cells loaded with oleic acid; for activity change, negative = inhibition: at 57.5 µM (top of the series). A digest of the protocol: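 Cells seeded at 5,000 per well were treated with compounds over a concentration series and loaded with oleic acid (400 uM, as added). Lipid droplet fluorescence (488 nm excitation, 500-530 nm channel) was read by laser-scanning cytometry and normalized to 20 uM Triacsin C.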

The target of assay [13] is Ubiquitin carboxyl-terminal hydrolase 1 (Homo sapiens) (UniProt O94782). Description: Inhibitors of USP1/UAF1: Pilot qHTS (AID 504865).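 Also: rhodamine fluorescence freed from ubiquitin-rhodamine substrate followed over time; top concentration of the series differs between compounds; % is scaled to controls: 0 for no effect and ±100 for the full control effect; nearly all actives have a fitted effect of over 35% in size.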 As to conditions: purified USP1/UAF1, Ub-rhodamine cleavage fluorescence; series mostly up to 114 µM. In outline:
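In 50mM HEPES pH 7.8 containing 0.5mM EDTA, 1mM TCEP, 0.1 mg/ml BSA and 0.01% Tween-20, 1nM USP1/UAF1 is exposed to compound for 15 min, then Ub-Rho (150nM final) is added and fluorescence is read over time.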

Assay [14] deals with DNA dC->dU-editing enzyme APOBEC-3G (Homo sapiens) (UniProt Q9HC16). Description: qHTS for inhibitors of Vif-A3G interactions: Validation (AID 588379). Also: 0% is about no effect. As to conditions: Vif-A3G protein interaction assay; series mostly up to 46.1 µM. In outline: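 HeLa cells stably expressing Vif and A3G-eYFP, 700 cells/well, incubated overnight at 37 deg C, then exposed to compound overnight at 37 deg C. Inhibition of Vif-mediated degradation read as increased yellow fluorescence (Ex 488/Em 500-530) by laser-scanning cytometry.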
Chain of DNA dC->dU-editing enzyme APOBEC-3G (Homo sapiens) (Q9HC16 whole entry, looked up): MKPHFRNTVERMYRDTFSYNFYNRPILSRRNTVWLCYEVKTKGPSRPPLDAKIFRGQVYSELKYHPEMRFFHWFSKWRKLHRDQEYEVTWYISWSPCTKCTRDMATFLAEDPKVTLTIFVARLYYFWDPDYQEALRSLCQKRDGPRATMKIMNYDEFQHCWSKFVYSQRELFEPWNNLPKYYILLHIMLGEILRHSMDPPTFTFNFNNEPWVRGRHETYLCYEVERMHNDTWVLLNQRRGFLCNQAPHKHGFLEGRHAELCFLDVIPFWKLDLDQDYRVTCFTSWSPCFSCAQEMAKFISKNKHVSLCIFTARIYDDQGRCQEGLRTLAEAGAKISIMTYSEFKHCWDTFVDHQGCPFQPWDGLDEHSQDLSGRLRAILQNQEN

Assay [15] has as its system Zika virus NS2B-NS3 protease. Description: Primary screen GU AMC qHTS for Zika virus inhibitors (AID 1347154).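 Also: 0% = no-inhibitor control and -100% = no-enzyme control; nearly all actives have a fitted effect of over 70% in size.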 Conditions: Zika NS2B-NS3 unlinked protease, AMC fluorogenic substrate; series mostly up to 54.1 µM. In outline:
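Unlinked Zika NS2B hydrophilic domain–NS3 protease complex at 25 nM in 10 mM Tris-HCl pH 8.0, 0.01% Tween 20, with an AMC peptide substrate. Fluorescence change (340/450 nm) over 15 min at room temperature, normalized to controls, fitted to 4-parameter Hill.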

A short description of assay [16]: Primary qHTS for small molecule stabilizers of the endoplasmic reticulum resident proteome: Secreted ER Calcium Modulated Protein (SERCaMP) assay (AID 1508630). Also: % is scaled to controls: 0 for no effect and ±100 for the full control effect. As to conditions: SH-SY5Y GLuc-SERCaMP (Gaussia luciferase released on ER calcium loss) secretion, thapsigargin, luminescence; series mostly up to 38.4 µM. A digest of the protocol:
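GLuc-SERCaMP-expressing SH-SY5Y cells, pretreated 16 h with compound, are challenged with thapsigargin to empty ER calcium stores; after 4 h, coelenterazine is added directly to the medium and luminescence is imaged.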

In assay [17] the target is Cytochrome P450 3A4 (Homo sapiens) (UniProt P08684). Description: qHTS Assay for Activators of Cytochrome P450 3A4 (AID 885). Also: nearly all actives have a fitted effect of over 65% in size. As to conditions: recombinant CYP3A4, Luciferin-PPXE luminescence, 60 min; series mostly up to 57.1 µM. A digest of the protocol: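 Steps: enzyme/substrate mix dispensed; compound added, 10 min RT; NADPH regeneration solution added, 60 min RT; luciferin detection buffer stops reaction; 20 min later luminescence measured.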
Chain of Cytochrome P450 3A4 (Homo sapiens) (P08684 whole entry, looked up): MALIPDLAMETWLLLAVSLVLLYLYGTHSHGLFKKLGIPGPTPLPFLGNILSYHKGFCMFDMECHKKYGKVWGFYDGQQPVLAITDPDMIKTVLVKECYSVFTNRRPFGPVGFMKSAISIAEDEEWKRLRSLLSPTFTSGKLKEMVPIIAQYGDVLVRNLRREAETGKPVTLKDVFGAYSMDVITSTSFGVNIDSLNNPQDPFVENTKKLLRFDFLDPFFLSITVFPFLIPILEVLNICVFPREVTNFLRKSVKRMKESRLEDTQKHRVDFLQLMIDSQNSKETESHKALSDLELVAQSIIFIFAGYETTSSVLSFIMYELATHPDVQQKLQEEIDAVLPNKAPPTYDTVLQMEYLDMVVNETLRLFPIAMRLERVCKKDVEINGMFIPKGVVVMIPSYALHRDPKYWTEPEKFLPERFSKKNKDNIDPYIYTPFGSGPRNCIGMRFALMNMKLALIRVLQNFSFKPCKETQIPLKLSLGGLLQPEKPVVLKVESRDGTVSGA

The mark [18] stands for this setting: measured here: cell count channel max response.
The mark [19] stands for this setting: measured here: lipid channel max response.

Chain of Glucocorticoid receptor (Homo sapiens) (P04150 whole entry, looked up, the tested form may be a part): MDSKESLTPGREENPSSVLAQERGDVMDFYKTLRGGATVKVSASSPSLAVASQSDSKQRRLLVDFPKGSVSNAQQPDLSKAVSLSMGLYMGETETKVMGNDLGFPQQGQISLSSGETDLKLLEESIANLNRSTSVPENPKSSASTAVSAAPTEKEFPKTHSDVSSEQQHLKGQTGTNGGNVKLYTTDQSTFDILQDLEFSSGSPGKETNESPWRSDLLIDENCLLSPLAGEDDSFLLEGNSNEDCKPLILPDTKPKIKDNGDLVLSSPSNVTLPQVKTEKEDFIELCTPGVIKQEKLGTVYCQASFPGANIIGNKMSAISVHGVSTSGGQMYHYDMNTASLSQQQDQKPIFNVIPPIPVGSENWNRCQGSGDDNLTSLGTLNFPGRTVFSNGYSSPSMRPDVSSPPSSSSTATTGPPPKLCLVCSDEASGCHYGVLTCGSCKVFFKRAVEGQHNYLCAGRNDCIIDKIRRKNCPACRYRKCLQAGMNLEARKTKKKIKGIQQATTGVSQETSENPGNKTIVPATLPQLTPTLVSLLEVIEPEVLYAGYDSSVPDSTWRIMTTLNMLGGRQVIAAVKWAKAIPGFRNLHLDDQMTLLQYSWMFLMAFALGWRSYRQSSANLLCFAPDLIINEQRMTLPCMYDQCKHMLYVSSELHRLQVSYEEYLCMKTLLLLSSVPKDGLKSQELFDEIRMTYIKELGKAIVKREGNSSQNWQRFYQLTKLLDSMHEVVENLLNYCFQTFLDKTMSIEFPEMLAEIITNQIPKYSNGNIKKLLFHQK
Chain of Cytochrome P450 1A2 (Homo sapiens) (P05177 whole entry, looked up): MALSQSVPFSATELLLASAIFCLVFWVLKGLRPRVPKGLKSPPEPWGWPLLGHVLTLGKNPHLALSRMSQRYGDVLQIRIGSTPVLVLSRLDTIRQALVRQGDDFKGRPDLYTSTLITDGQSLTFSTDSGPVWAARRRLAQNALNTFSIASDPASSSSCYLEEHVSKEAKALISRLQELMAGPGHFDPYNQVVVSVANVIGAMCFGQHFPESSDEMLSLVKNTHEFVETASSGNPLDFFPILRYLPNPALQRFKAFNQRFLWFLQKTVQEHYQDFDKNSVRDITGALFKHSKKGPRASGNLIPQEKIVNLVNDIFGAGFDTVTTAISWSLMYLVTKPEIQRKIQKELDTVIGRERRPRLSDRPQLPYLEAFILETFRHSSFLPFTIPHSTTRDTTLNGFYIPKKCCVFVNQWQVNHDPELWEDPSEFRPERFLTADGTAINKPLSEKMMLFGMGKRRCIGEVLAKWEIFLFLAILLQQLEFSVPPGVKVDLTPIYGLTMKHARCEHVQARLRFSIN
Chain of Pyruvate kinase PKM (Homo sapiens) (P14618 whole entry, looked up): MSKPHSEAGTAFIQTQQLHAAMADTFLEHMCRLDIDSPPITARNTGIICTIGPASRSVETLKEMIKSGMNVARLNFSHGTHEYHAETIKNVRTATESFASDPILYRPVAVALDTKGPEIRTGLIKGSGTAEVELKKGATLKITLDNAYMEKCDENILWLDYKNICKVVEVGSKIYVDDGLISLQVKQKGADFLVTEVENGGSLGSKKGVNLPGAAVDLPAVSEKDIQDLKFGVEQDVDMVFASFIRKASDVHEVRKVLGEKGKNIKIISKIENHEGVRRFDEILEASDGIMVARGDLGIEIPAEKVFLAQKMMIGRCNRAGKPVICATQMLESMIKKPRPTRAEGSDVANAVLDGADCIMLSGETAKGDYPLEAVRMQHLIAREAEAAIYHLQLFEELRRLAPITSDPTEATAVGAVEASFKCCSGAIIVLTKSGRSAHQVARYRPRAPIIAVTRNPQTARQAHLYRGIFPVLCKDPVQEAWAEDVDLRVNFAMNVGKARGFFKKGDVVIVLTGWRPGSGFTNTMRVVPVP
Chain of Ubiquitin carboxyl-terminal hydrolase 1 (Homo sapiens) (O94782 whole entry, looked up): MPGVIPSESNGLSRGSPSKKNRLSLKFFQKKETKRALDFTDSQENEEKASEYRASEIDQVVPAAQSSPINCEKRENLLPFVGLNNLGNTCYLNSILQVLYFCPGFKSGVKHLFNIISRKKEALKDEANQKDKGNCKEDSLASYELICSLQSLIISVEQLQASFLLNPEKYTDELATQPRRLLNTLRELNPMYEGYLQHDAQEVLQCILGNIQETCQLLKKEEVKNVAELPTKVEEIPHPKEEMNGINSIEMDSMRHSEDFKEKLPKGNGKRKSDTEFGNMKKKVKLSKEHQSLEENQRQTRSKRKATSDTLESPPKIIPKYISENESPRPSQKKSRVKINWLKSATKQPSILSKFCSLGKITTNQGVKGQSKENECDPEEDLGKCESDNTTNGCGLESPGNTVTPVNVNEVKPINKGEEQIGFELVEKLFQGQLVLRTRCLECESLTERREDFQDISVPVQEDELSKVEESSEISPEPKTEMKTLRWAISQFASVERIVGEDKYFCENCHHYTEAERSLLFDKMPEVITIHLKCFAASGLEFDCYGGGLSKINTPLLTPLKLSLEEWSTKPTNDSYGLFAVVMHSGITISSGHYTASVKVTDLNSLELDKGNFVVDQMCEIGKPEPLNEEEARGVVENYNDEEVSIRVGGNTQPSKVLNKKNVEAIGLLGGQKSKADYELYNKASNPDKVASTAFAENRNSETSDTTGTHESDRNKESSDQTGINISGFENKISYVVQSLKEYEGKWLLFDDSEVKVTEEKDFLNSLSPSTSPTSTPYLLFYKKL
Chain of Pyruvate kinase (Leishmania mexicana) (Q27686 2-499 E452W): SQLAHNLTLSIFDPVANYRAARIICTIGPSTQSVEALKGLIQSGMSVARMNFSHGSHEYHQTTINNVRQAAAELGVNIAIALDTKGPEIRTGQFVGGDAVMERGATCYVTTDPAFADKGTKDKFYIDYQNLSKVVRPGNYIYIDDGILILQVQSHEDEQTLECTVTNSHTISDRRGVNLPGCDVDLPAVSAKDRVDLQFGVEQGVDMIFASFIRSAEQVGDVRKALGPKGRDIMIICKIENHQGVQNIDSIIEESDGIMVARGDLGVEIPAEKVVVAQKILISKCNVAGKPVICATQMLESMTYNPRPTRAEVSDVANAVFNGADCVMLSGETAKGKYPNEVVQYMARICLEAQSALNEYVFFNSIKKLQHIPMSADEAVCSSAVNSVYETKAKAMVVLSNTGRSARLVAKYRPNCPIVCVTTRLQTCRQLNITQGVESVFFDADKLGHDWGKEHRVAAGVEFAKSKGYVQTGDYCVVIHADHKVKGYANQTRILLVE
Chain of 3',5'-cyclic-AMP phosphodiesterase 4B (Homo sapiens) (Q07343 whole entry, looked up): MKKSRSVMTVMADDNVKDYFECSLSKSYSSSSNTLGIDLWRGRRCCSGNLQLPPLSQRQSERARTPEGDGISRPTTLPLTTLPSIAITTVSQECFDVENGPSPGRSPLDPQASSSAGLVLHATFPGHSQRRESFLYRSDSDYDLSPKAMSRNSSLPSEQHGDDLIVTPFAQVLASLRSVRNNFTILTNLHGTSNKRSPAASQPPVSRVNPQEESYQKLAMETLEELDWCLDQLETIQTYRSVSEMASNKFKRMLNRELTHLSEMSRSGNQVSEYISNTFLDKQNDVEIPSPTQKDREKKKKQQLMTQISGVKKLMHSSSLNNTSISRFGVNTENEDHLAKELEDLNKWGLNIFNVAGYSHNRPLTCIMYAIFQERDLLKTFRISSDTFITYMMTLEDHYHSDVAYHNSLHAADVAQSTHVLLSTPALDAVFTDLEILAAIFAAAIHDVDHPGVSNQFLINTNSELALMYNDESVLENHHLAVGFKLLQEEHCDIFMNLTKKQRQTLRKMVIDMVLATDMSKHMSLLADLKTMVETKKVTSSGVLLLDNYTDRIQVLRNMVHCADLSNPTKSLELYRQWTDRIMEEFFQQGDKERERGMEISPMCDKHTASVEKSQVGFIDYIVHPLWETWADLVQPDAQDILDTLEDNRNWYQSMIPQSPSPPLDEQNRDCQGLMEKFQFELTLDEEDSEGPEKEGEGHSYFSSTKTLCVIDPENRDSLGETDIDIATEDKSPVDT

Regarding `N[C@@H](CO)C(=O)O`, the activity change, negative = inhibition in [1] was 6.64% (inactive); in assay [3] it was 1.99% (inactive); in assay [12], -1.57% (inactive). In addition, the Potency result in [2], in assay [7], in [8], in [9], in assay [13] and in assay [14] was “inactive” throughout. The Potency entry in assay [15] and in assay [16] was “inactive” in each case. For the same compound, the activity, negative = inhibition in assay [4] is -12.9% (inactive). In addition, the Potency in [5] and in [6] was > 46 µM (inactive) each time. Further, the compound was called inactive in [10] and in assay [11]. The results for the max response in assay [12] (setting [18]) and in assay [12] (setting [19]) were 0.892% and -1.78%, respectively.
`COc1ccccc1NC(=O)Nc1nc(-c2cccnc2)nc2ccccc12`: the activity change, negative = inhibition is 12.1% (inactive) in assay [1], 4.7% (inactive) in assay [3] and -0.716% (inactive) in assay [12]. For the same compound, the activity, negative = inhibition in assay [4] is 4.21% (inactive). Further, the Potency in assay [5] and in assay [6] was > 46 µM (inactive) each time. Moreover, the Potency result in assay [7], in assay [17], in assay [8], in assay [9], in assay [15] and in assay [16] was “inactive” each time. Besides, the compound was classed as inactive in assay [10] and in assay [11]. The max response is -30.6% in assay [12] (setting [18]) and -29% in assay [12] (setting [19]).
